Source: PubChem (several laboratories)
In the library only some 1.4% were active in any assay of this set; here they are far more common.
BJeLR viability – MLPCN primary cell-based screen for lethality selective to Ras in HRASV12 cells | BJeLR (HRASV12) viability, CellTiter-Glo ATP luminescence, 48 h | inhibition, % (concentration not given with the values) | hit rate 0.17% among 300,000 | AID 1554, 2009; in the data active = inhibition above about 50%
3CLpro inhibitor – SARS-CoV 3CLpro protease inhibitors, primary screen, biochemical, quenched FRET. recombinant SARS-CoV 3CLpro, quenched FRET peptide cleavage. inhibition, % at 6 µM. hit rate 0.14% among 290,000. AID 1706, 2009; in the data active = inhibition above about 12%
PrPC surface inh – inhibitors of human cell surface prion protein PrPC, primary screen, cell-based, TR-FRET; hit rate 0.43% among 370,000; inhibition, % at 13.8 µM; Major prion protein (Homo sapiens), P04156; TR-FRET read-out; in the data active = inhibition above about 24%
Mtb hypoxia rep – PubChem AID 1159583. M. tuberculosis hypoxia-regulated fluorescent reporter, fluorescence. fluorescence inhibition, % (test concentration not listed). hit rate 0.1% among 300,000; in the data active = fluorescence inhibition mostly above about 23%, no sharp cut-off; inactive = mostly below about 17%
PrP 5UTR inh – inhibition of PrP 5' UTR reporter expression; inhibition, % (no concentration beside the values); cell-based PrP 5' UTR mRNA reporter, plate reader; hit rate 0.35% among 340,000; in the data active = inhibition above about 52%
RecA intein inh – Mtb RecA intein splicing inhibitors, primary screen, biochemical, fluorescence, HTS | Protein RecA (Mycobacterium tuberculosis (strain ATCC 25618 / H37Rv)), P9WHJ3 | cell-free RecA intein splicing | inhibition, % (no concentration beside the values) | hit rate 0.75% among 290,000 | AID 2221, 2009; in the data active = inhibition above about 30%
Target sequence (P9WHJ3 whole entry, looked up): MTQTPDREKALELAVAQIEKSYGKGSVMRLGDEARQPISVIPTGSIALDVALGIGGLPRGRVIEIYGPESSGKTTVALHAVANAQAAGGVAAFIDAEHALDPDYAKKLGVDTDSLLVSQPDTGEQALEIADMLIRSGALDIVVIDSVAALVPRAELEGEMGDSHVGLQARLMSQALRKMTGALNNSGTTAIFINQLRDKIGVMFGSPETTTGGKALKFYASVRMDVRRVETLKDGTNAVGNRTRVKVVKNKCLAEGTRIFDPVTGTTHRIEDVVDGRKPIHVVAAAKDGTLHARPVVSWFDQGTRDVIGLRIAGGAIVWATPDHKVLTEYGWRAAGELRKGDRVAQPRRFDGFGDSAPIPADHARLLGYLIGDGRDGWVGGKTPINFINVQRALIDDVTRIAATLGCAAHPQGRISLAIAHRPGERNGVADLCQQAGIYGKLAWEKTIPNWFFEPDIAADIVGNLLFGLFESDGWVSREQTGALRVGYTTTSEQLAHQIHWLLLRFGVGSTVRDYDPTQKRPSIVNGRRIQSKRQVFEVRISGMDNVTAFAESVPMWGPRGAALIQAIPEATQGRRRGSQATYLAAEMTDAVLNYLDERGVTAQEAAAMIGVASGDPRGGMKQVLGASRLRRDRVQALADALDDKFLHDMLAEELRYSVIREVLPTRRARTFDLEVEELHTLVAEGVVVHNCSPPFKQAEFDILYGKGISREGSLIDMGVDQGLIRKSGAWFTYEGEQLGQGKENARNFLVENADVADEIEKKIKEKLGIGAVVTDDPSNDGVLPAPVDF
GFP chromo cs – counter-screen: blocks GFP chromophore formation, dose response, counter-screen, biochemical, fluorescence, homogeneous. EC50, µM. shares compounds with RecA intein inh. hit rate 83% among 2,100. cell-free GFP chromophore formation; call rule not given here
Each line names hits and unclear results; the compound was inactive in the other large screens (follow-up assays come after a bar, where shown).

COc1ccc(OC)c(Nc2cc3ccccc3c(=O)[nH]2)c1	RecA intein inh 82.9 (no result: 3CLpro inhibitor) | GFP chromo cs 1.85
CCN1CCN(C(c2ccc(C(F)(F)F)cc2)c2ccc3cccnc3c2O)CC1 (stereo not given)	none
CCOC(=O)c1cnc2ccc(C)cc2c1Sc1ccccc1	RecA intein inh 62.8 (no result: Mtb hypoxia rep) | GFP chromo cs 37.7
CC(C)(C)c1cnnn1-c1ccc(C(=O)CCl)cc1	RecA intein inh 75 | GFP chromo cs 5.9
C=CCCC(Cc1ccc(F)cc1)C(=O)OC(CNC(=O)C(CC=C)CC(=O)N(CCO)Cc1ccccc1)c1ccccc1 (stereo not given)	none (no result: BJeLR viability, 3CLpro inhibitor, PrPC surface inh, PrP 5UTR inh, RecA intein inh)
CC(C)CC(NC(=O)c1nc[nH]c1C(=O)NCCNC(=O)OC(C)(C)C)C(=O)CNCCNC(=O)c1[nH]cnc1C(=O)NC(C)C(=O)OC(C)(C)C (stereo not given)	none (no result: BJeLR viability, 3CLpro inhibitor, PrPC surface inh, PrP 5UTR inh, RecA intein inh)
CCC1=C(OC(=O)N(CC)CC)N2C(=O)OC(=NCC3CC3)[C@]2(C)C2C1=CCC1C(=O)N(C)C(=O)C12 (stereo not given in full)	none (no result: BJeLR viability, 3CLpro inhibitor, PrPC surface inh, PrP 5UTR inh, RecA intein inh)
CCN1C(=O)C2C(c3ccc(-c4ccc(C(C)=O)cc4)cc3)N[C@@](Cc3ccccc3)(C(=O)OC)C2C1=O (stereo not given in full)	none (no result: BJeLR viability, 3CLpro inhibitor, PrPC surface inh, PrP 5UTR inh, RecA intein inh)
CC1CN(C(C)CO)C(=O)c2cccc(NC(=O)Nc3ccc(F)cc3)c2OC1CN(C)Cc1ccccc1 (stereo not given)	none (no result: BJeLR viability, 3CLpro inhibitor, PrPC surface inh, PrP 5UTR inh, RecA intein inh)
COC(=O)c1scc(C#N)c1NN=C(C#N)S(=O)(=O)c1ccc(Cl)cc1	none (no result: BJeLR viability, 3CLpro inhibitor, PrPC surface inh, PrP 5UTR inh, RecA intein inh)
CN(CC(=O)Nc1ccc(N2CCOCC2)cc1)CC(=O)Nc1cccc(C#N)c1	none | GFP chromo cs inactive
COc1ccccc1N(C(=O)CCl)c1cn(C(C)=O)c2ccccc12	BJeLR viability 65.1, RecA intein inh 51.1 | GFP chromo cs 22.6
CCOc1cc(/C=C2/SC(=S)N(Cc3ccccc3)C2=O)ccc1O	RecA intein inh 32.9 | GFP chromo cs 27.6
CC(=NN(C)C)c1ccc(OCCOc2ccc([N+](=O)[O-])cc2)cc1	none (no result: BJeLR viability, 3CLpro inhibitor, PrPC surface inh, PrP 5UTR inh, RecA intein inh)
Cc1ccc(-c2cc(=O)[nH][nH]2)c(C)c1	RecA intein inh 94.9 | GFP chromo cs 2.94
COc1ccc(C=NOCC(=O)OCC(=O)N(C)c2ccccc2)cc1	none (no result: BJeLR viability, 3CLpro inhibitor, PrPC surface inh, PrP 5UTR inh, RecA intein inh)
COc1ccccc1NC(=O)C1=C(C)Nc2nnnn2C1c1ccncc1 (stereo not given)	RecA intein inh 39.3 | GFP chromo cs inactive
CCCC(=O)NC1=C(Cl)C(=O)c2ccccc2C1=O	none (no result: BJeLR viability, 3CLpro inhibitor, Mtb hypoxia rep, RecA intein inh)
CCNc1ccccc1CP(=O)(c1ccccc1)c1ccccc1O (stereo not given)	RecA intein inh 31.9 (no result: Mtb hypoxia rep, PrP 5UTR inh) | GFP chromo cs 2.15
O=C(CCl)N(Cc1ccccc1)c1ccccc1	RecA intein inh 73 (not shown: Mtb hypoxia rep) | GFP chromo cs 24
Cn1c(-[n+]2c(-c3ccccc3)cc(-c3ccccc3)cc2-c2ccccc2)nc2c([N+](=O)[O-])cccc21	RecA intein inh 33 | GFP chromo cs 30
CCC(=O)N/N=C(\C)CC(=O)Nc1cccc([N+](=O)[O-])c1	RecA intein inh 76.0 (no result: Mtb hypoxia rep) | GFP chromo cs 28.7
ClCc1nnc(-c2cc3c(s2)CCCC3)o1	RecA intein inh 39.4 | GFP chromo cs 27.6
COc1ccc(O)c(C(c2c(C)[nH][nH]c2=O)c2c(C)[nH][nH]c2=O)c1	RecA intein inh 91.8 (no result: Mtb hypoxia rep) | GFP chromo cs 3.77
CC1=NNC(=O)C1C(c1ccc(F)cc1)C(C#N)C#N (stereo not given)	RecA intein inh 85.3 | GFP chromo cs 16.6
Cn1c(SCC(=O)NCC2CCCO2)ncc(C(=O)Nc2ccc(F)cc2)c1=O (stereo not given)	RecA intein inh 38.6 (no result: 3CLpro inhibitor) | GFP chromo cs 0.89
CC1CN(C(C)CO)C(=O)c2cccc(NC(=O)Nc3ccc4c(c3)OCO4)c2OC1CN(C)C(=O)Nc1ccccc1 (stereo not given)	none (no result: BJeLR viability, 3CLpro inhibitor, PrPC surface inh, PrP 5UTR inh, RecA intein inh)
CCCn1c(=O)[nH]c(=O)c2c1nc(-c1ccc(OC(F)F)c(OC)c1)n2CCOC	RecA intein inh 53 | GFP chromo cs inactive
CCOC(=O)C1(CCOc2ccccc2)CCN(Cc2ccc(O)c(OC)c2)CC1	none
O=C(C/C=N\OCc1c(Cl)cccc1Cl)Oc1ccc(Cl)cc1Cl	RecA intein inh 45.3 (no result: Mtb hypoxia rep) | GFP chromo cs 27.1
COc1ccc(Cl)cc1S(=O)(=O)Nc1ccncc1	none
C/C(=N\NC(=S)NC(C)C)c1ccccc1	none (no result: Mtb hypoxia rep)
CCOC(=O)CC1=NN(c2ccccc2)C(=O)/C1=C\c1ccc(OC)cc1OC	RecA intein inh 47.5 (no result: Mtb hypoxia rep) | GFP chromo cs 0.405
CC(CC(=O)NC12CC3CC(CC(C3)C1)C2)=NNC(=O)c1ccc(F)cc1	none (no result: BJeLR viability, 3CLpro inhibitor, PrPC surface inh, PrP 5UTR inh, RecA intein inh)
CSc1nc(-c2ccco2)nn1C(=O)c1ccco1	none (no result: Mtb hypoxia rep)
CC(=O)c1cccc(-c2ccc3c(=O)[nH]c(Nc4ccccc4)cc3c2)c1	RecA intein inh 93.8 (no result: 3CLpro inhibitor) | GFP chromo cs 8.56
CC1CN(C(C)CO)C(=O)c2cccc(NS(C)(=O)=O)c2OC1CN(C)Cc1ccc(Oc2ccccc2)cc1 (stereo not given)	none (no result: BJeLR viability, 3CLpro inhibitor, PrPC surface inh, PrP 5UTR inh, RecA intein inh)
O=C(C=Cc1ccco1)N1CCCC(c2ccccc2)C1 (stereo not given)	none (no result: BJeLR viability, 3CLpro inhibitor, PrPC surface inh, PrP 5UTR inh, RecA intein inh)
CC(=O)c1c(Cl)nc2cccc3c2c1-c1ccccc1C3=O	RecA intein inh 33.3 (no result: Mtb hypoxia rep) | GFP chromo cs inactive
O=C1c2ccccc2C(=O)N1CCCCc1cn(CC2CCC(C3CCC(Cn4cc(CCCCN5C(=O)c6ccccc6C5=O)nn4)O3)O2)nn1 (stereo not given)	none (no result: BJeLR viability, 3CLpro inhibitor, PrPC surface inh, PrP 5UTR inh, RecA intein inh)
O=S(=O)(N[C@H]1C[C@@H](NS(=O)(=O)OCC(Cl)(Cl)Cl)C2CCCCC21)OCC(Cl)(Cl)Cl (stereo not given in full)	RecA intein inh 31.6 (no result: Mtb hypoxia rep) | GFP chromo cs inactive
CC(NC(=O)C(=O)NN=Cc1ccccc1)c1ccccc1 (stereo not given)	none (no result: BJeLR viability, 3CLpro inhibitor, PrPC surface inh, PrP 5UTR inh, RecA intein inh)
COc1ccc(C2CC(=O)C=C(c3ccc4c(c3)sc3ccccc34)C2)cc1 (stereo not given)	none (no result: BJeLR viability, 3CLpro inhibitor, PrPC surface inh, PrP 5UTR inh, RecA intein inh)
Cc1[nH]nc2c1C(c1cccc(OC(=O)N3CCOCC3)c1)C(C#N)=C(N)O2 (stereo not given)	RecA intein inh 59.4 (no result: Mtb hypoxia rep) | GFP chromo cs 35.4
COc1cccc2c1C(=O)c1c(O)c3c(c(O)c1C2=O)CC(O)(C(C)=O)CC3OC1CC(O)C(O)C(C)O1 (stereo not given)	none (no result: BJeLR viability, 3CLpro inhibitor, Mtb hypoxia rep, RecA intein inh)
O=C(NCc1cccnc1)/C(=C/c1ccc(-c2cccc(Cl)c2)o1)S(=O)(=O)c1ccccc1	none (no result: Mtb hypoxia rep)
CCC(=O)N(Cc1cc(=O)[nH]c2ccccc12)c1ccccc1	none
O=c1cc(N=Nc2ccc(Cl)cc2)[nH]c(=O)[nH]1	RecA intein inh 88.2 | GFP chromo cs inconclusive
Cc1cc(C)nc(N2N=C(C(C)(C)C)CC2=O)n1	RecA intein inh 40 | GFP chromo cs 34
NC(=O)CSc1nnc(NC(=O)C23CC4CC(CC(C4)C2)C3)s1	none (no result: PrPC surface inh)
